# Laboratory results published in PubChem BioAssay AID588342 (National Center for Advancing Translational Sciences (NCATS), 2011).
# Among all 360,000 compounds or so, about 25,000 (6.9%) were called active. Where a call stands in place of a potency, no number is given. Roughly 9% stayed inconclusive and do not appear here. This is one part of a sample in which actives are shown more often than they occur. The call rests on the fitted dose curve; in most records, active means well fitted inhibition curve with a large enough effect; inconclusive means small, poorly fitted or top-dose-only effect; inactive means flat fitted curve, though single readings scatter.
# Biological target: Luciferin 4-monooxygenase (Photinus pyralis) (UniProt P08659)
# Sequence (P08659 whole entry, looked up): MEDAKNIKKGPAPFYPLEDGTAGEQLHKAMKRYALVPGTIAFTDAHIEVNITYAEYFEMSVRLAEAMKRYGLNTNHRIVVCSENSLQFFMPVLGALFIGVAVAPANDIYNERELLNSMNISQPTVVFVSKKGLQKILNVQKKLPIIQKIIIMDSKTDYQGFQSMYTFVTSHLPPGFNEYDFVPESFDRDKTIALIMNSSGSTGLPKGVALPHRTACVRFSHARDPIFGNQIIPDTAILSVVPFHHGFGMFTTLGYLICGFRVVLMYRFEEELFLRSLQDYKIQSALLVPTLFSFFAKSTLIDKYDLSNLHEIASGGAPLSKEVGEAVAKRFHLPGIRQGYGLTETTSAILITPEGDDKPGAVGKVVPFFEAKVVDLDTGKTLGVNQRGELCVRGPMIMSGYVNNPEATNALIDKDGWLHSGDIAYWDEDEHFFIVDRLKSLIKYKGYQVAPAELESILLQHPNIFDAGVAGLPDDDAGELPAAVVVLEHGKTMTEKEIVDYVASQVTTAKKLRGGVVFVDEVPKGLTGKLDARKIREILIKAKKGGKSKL
# Assay: qHTS profiling assay for firefly luciferase inhibitor/activator using purifed enzyme and Km concentrations of substrates (counterscreen for miR-21 project); further: nearly all actives have a fitted effect of over 55% in size
# Conditions: purified FLuc, luminescence inhibition; series mostly up to 57.5 µM
# Excerpt: MLPCN Grant: 1 R21 NS059478-01 (miR-21 grant) Assay Provider: NCGC NCGC Assay Overview: Firefly (Photinus pyralis) luciferase is one of the most commonly used transcriptional reporters for a number of reasons. It is considered one of the more dynamically responsive reporters -that is, responsive to changes in reporter transcription - as it requires no post-translational modifications and is enzymatically active directly after protein synthesis (Wood, 1998). Additionally, the half-life of the luciferase protein is short relative to other reporter-gene products (Wood, 1995). Whereas reporters with long half-lives potentially allow for increased signal due to accumulation of reporter-gene product, once accumulated in the cell, dynamic changes in reporter-gene expression may be difficult to detect(Fan and Wood, 2007; Almond et al., 2004). It has been shown that wild-type P. pyralis luciferase has a half-life of approximately […] hours in mammalian cells (Thompson et al., 1991). Firefly luciferase reporter-gene assays are also generally considered one of the most sensitive assay types (Wood, 1995; Wood, 1998). Although light produced in a bioluminescence reaction is of lower intensity than that produced during fluorescence emission, this is offset by little to no background light inherent to luminescent assays. Thus the luciferase reporter can be expressed at much lower levels than fluorescent proteins while still providing robust signal. # However, it was initially observed, in 1991, by Thompson et al., that compounds that resemble the substrates of firefly luciferase (FLuc) can act as competitive inhibitors of the enzyme, and that these compounds, upon interaction with luciferase in the cell, can actually stabilize the protein and increase its half-life. Accumulated intracellular FLuc protein can be measured as an increase in luminescence signal, upon addition of detection reagents (which contain high concentrations of FLuc substrates) commonly used in high-throughput screening. In cell-based reporter gene assays that use FLuc as the reporter gene to quantitate the potential influence of a given compound against the target biology, this apparent increase in luminescence can mistakenly be interpreted as identification of a compound that is active against the target of interest. This is the case for the miR-21 FLuc reporter gene assay used to identify inhibitors of the miR-21 pathway (PubChem AID 2289) - compounds of interest will inhibit miR-21 biogenesis/expression or activity, and are identified by causing an increase in luminescence, due to increased FLuc translation. However, FLuc inhibitory compounds that stabilize the FLuc protein will give an identical read-out, making it difficult to distinguish compounds that are active against the target from those active against FLuc. Previous profiling work to determine the prevalence of compounds that affect FLuc enzymatic activity (PubChem AID 411) identified that ~3% of the MLSMR library (then at ~72K) inhibited FLuc. […] Since the MLSMR had grown to ~350K compounds, and since it was expected that a significant percentage of compounds found active in the miR-21 FLuc assay would be FLuc inhibitors, the library was screened for activity against FLuc using a biochemical assay of purified FLuc and KM concentrations of FLuc substrates (D-luciferin and ATP).
# NCGC Assay Protocol Summary: Reagents: 50mM Tris acetate, pH 7.5; 10mM Mg acetate; 10uM D-luciferin (Sigma #L9504); 10uM ATP; 0.01% Tween-20; 0.05% BSA; 10nM P. pyralis luciferase (Sigma #L9506) Control compounds used were two known firefly luciferase inhibitors (compounds (2) and (5) in Auld et al., 2010), and DMSO. […]
row,SMILES,Potency
1,CCOc1ccc(CNC(=O)c2cc(-c3ccc(Cl)s3)nc3ccccc23)cc1,inactive
2,COc1cc(Cl)c(C)cc1Nc1nnc(-n2nc(C)cc2C)c2ccccc12,inactive
3,O=C(NC1CC1)c1ccc(-c2ccccc2)cc1,16.9 µM (active)
4,Cn1c(-c2ccco2)nc2cc3ccccc3cc21,0.12 µM (active)
5,CCCCC(CC)CNC(=O)C1CCN(S(=O)(=O)c2cccc3nsnc23)CC1 (stereo not given),inactive
6,Cc1cccc(C)c1-n1ncc(C(=O)NCCCN2CCCCC2)c1C1CCN(C(=O)OC(C)(C)C)CC1,inactive
7,COc1ccc(C(=O)N[C@H](C(=O)NCc2ccccc2)C(C)C)cc1,inactive
8,Cc1c(/C=N/N2C(=O)C3C4C=CC(C4)C3C2=O)c2ccccc2n1C (stereo not given),inactive
9,Cc1cc(NC(=O)c2ccc(F)cc2)ccc1NC(=O)c1ccco1,16.9 µM (active)
10,S=c1[nH]nc(-c2cc(-c3ccccc3)n[nH]2)n1/N=C/c1c2ccccc2cc2ccccc12,inactive
11,COc1ccc(NC(=O)CCC(=O)Nc2nnc(C3CCCCC3)s2)cc1,inactive
12,O=C(Nc1ncccc1O)c1ccc(S(=O)(=O)N2CCCCCC2)cc1,inactive
13,COC(=O)CSc1nc2ccccc2c(=O)n1Cc1ccccc1,inactive
14,CC1CCc2c(sc3nc4n(c(=O)c23)CCS4)C1 (stereo not given),21.3 µM (active)
15,Cc1sc2ncnc(Sc3nc4ccccc4s3)c2c1C,inactive
16,CCOC(=O)c1sc(NC(=O)C(CC)Sc2nccn2C)nc1C (stereo not given),inactive
17,CC(C)CC(=O)NC(=S)NCc1ccccc1,inactive
18,COc1ccccc1/C=C/c1nc(C#N)c(NC(C)c2ccccc2)o1 (stereo not given),inactive
19,O=C(Nc1ccon1)c1nc[nH]c1C(=O)NCc1ccccc1,inactive
20,CC(=O)NC12CC3CC(C1)CC(C(=O)N1CCN(C(=O)c4ccco4)CC1)(C3)C2,inactive
21,COc1ccc(N(C)C(=O)C2CCN(S(=O)(=O)c3cc(Br)cc4c3N(C(C)=O)CC4)CC2)cc1,inactive
22,Cc1cc(C(C)(C)C)n2nc(C)c(-c3ccccc3)c2n1,inactive
23,Cc1ccc(Nc2nnc(-c3ccc(C)c(S(=O)(=O)N4CCCCC4)c3)c3ccccc23)cc1,inactive
24,Cc1nn(-c2ccccc2)c(-n2cccc2)c1C(=O)O,inactive
25,COc1ccccc1CNC(=O)c1ccc(CS(=O)c2ccccc2Cl)o1 (stereo not given),inactive
26,c1ccc(-c2cc(-c3ccccc3)[nH]n2)cc1,7.57 µM (active)
27,O=S(=O)(Nc1ccc2cn[nH]c2c1)c1ccccc1,inactive

row,SMILES,Potency
1,O=C(Nc1cccnc1)c1noc2c1CCCCC2,7.57 µM (active)
2,O=C(Nc1ccc(C(F)(F)F)cc1)c1cccc(-n2cnnn2)c1,inactive
3,CN(C)/C=C1\C=C(c2ccccc2)OC1=O,inactive
4,COc1ccc(CNc2nc(-c3ccc(Cl)cc3)nn2S(=O)(=O)c2ccc(C)cc2)cc1,inactive
5,CN1CCN(S(=O)(=O)c2ccc(NC(=O)C3CCCO3)cc2)CC1 (stereo not given),inactive
6,COc1ccccc1CSc1nc2ccccc2[nH]1,13.5 µM (active)
7,CC(C)N(C(=O)CSc1nnc(NC2CC2)s1)c1ccccc1,inactive
8,Cc1cccc(NC(=O)CSc2nc3c([nH]c4ccccc43)c(=O)n2-c2cc(C)cc(C)c2)c1,inactive
9,O=C(Cc1ccc(F)cc1)N/N=C/c1ccc2c(c1)OCO2,inactive
10,CCOC(=O)c1c(S(=O)(=O)N2CCCC(C(=O)NCc3cccc(C)c3)C2)c(C)n(C)c1C (stereo not given),inactive
11,COc1ccc(C(CNC(=O)c2cc3c(s2)CCCC3)N2CCOCC2)cc1 (stereo not given),inactive
12,COc1ccc(CCNC(=O)c2cc(=O)c3c(C)cc(C)cc3o2)cc1OC,inactive
13,Cc1cccc(NC(=O)Nc2cccc(Oc3c(F)c(F)c(F)c(F)c3F)c2)c1,inactive
14,Cc1cc(S(=O)(=O)N2CCOCC2)ccc1OCC(=O)N1CCOCC1,inactive
15,COc1ccc(CNC(=O)c2cc3c(-c4ccccc4F)nn(C)c3s2)c(OC)c1,inactive
16,O=C(NC1(C(F)(F)F)N=C(c2ccccc2)N(C2CCCCC2)C1=O)c1ccccc1F (stereo not given),inactive
17,Cc1ccc(Cl)cc1N(C)C(=O)C1CCCN(c2ncnc3onc(-c4ccc(F)cc4)c23)C1 (stereo not given),inactive
18,COc1ccc(N=Cc2c(O)[nH]c3ccccc23)cc1OC,15.1 µM (active)
19,Cc1ccccc1CS(=O)(=O)CC1Nc2ccc(C(=O)NCc3ccc(Cl)cc3)cc2NC1=O (stereo not given),inactive
20,N#Cc1c(NC(=O)C2CC(Cl)=CCC2C(=O)O)sc2c1CCCCC2 (stereo not given),inactive
21,O=C(CCCN=C1NS(=O)(=O)c2ccccc21)OCC(=O)c1ccc(F)c(F)c1,inactive
22,NC(=O)CSc1nnc(NC(=O)c2ccc3ccccc3c2)s1,2.39 µM (active)
23,CC1CCCC(C)N1C(=O)CN1CCN(c2nc(-c3ccc(F)cc3)cs2)CC1 (stereo not given),inactive
24,O=C(Cn1cnc2c(oc3ccccc32)c1=O)Nc1ccc(OC(F)(F)F)cc1,inactive
25,O=C(/C=C/c1ccc2c(c1)OCCO2)c1ccc(O)cc1,1.35 µM (active)
26,CCOc1ccc(C2CC(=O)c3c([nH]c(C(=O)OCc4ccccc4)c3C)C2)cc1 (stereo not given),inactive
27,COCCNC(=O)NC(=O)COC(=O)C1(c2ccc(Cl)cc2)CC1,inactive

row,SMILES,Potency
1,CCCN(C(=O)Cn1cc(S(=O)(=O)N2CCN(c3ccccc3F)CC2)c2ccccc2c1=O)c1cccc(C)c1,inactive
2,O=C(Nc1cccc(NC(=O)c2ccco2)c1)c1cnccn1,inactive
3,CCCOC(=O)c1ccc(N2C(=O)c3ccccc3C2=O)cc1,inactive
4,Cn1c(=O)sc2cc(NS(=O)(=O)c3ccc(C(C)(C)C)cc3)ccc21,inactive
5,CCCN(CCC)CCCNC(=O)Cn1ncc2c3ccccc3n(Cc3ccccc3)c2c1=O,inactive
6,COc1cc2ccccc2cc1C(=O)N(CCN(C)C)c1nc2c(F)cccc2s1,inactive
7,CC(C)n1ncc2c(C(=O)NCc3ccccc3CN(C)C)cc(C3CC3)nc21,inactive
8,NC(=O)C1CCN(C(=O)c2ccc(-c3ccccc3)cc2)CC1,inactive
9,Cc1cc(C)nc(Nc2ncn[nH]2)n1,inactive
10,COc1ccc(C(=O)NC2CCN(C(=S)NCCc3ccccc3)CC2)cc1,inactive
11,Cc1ccc(CNC(=O)Cc2cn(C)c3ccccc23)cc1,15.1 µM (active)
12,CCOC(=O)N1CCc2c(sc3c2c(=O)n(-c2ccc(CC)cc2)c(=O)n3C)C1,inactive
13,COc1ccc(CCNS(=O)(=O)c2cc(-c3cc(C)no3)ccc2C)cc1OC,inactive
14,COc1ccc(S(=O)(=O)N2CCOCC2)cc1NC(=O)CSc1cc(C)ccc1C,inactive
15,COCCNC(=O)C1CCN(S(=O)(=O)c2ccc3c(c2)OCCO3)CC1,inactive
16,CC(OC(=O)c1ccccc1NCCO)C(=O)Nc1ccnn1C(C)C (stereo not given),inactive
17,O=C(Nc1ccccc1)/C(=C\c1ccco1)NC(=O)c1ccco1,inactive
18,COc1cccc(NC(=O)c2ccc3nc(CCc4ccccc4)oc3c2)c1,23.9 µM (active)
19,CC(=O)Oc1ccc(C)cc1N1C(=O)c2ccc(C(=O)O)cc2C1=O,inactive
20,Cc1ccc(C)n1-c1nnc(N2CCC(C(=O)NCc3ccccc3Cl)CC2)s1,inactive
21,COc1cccc(NC(=O)NCCN2CCCCC2)c1,inactive
22,O=C(c1ccc(F)cc1)N1CCCC(c2nc(-c3cccs3)no2)C1 (stereo not given),inactive
23,CCOc1ccccc1CNC(=O)c1ccc(-n2c(C)cc3c2CCC(C)C3)cc1 (stereo not given),inactive
24,Cc1cccn2c(=O)c(/C=C3\SC(=S)N(CC(C)C)C3=O)c(NCCCOC(C)C)nc12,inactive
25,OCc1cnc(SCc2ccc(F)cc2)n1Cc1ccc(F)cc1,inactive
26,COc1cc(OC)cc(C(=O)Nc2ccc(S(=O)(=O)Nc3cc(C)on3)cc2)c1,inactive
27,Cc1cc(C)c([N+](=O)[O-])cc1-c1ccc(/C=N/NC(=O)c2nonc2N)o1,inactive

row,SMILES,Potency
1,O=C(c1cnn2ccccc12)N1CCc2ccccc21,6.75 µM (active)
2,COc1cccc(-c2nn(-c3ccccc3)cc2/C=C(\C#N)C(=O)NCCCn2ccnc2)c1,inactive
3,N#C/C=C1\Sc2ccccc2C(=O)N1CC(=O)N1CCN(S(=O)(=O)c2ccccc2)CC1,9.53 µM (active)
4,COc1ccc(CCNC(=O)c2c(C)nn(-c3ccccc3)c2Cl)cc1,inactive
5,Cc1ccc(Cl)cc1N1CCN(S(=O)(=O)c2cc3[nH]c(=O)c(=O)[nH]c3cc2C)CC1,inactive
6,Cc1cc(C)c(C#N)c(SCC(=O)N(CC(C)C)C2CCS(=O)(=O)C2)n1 (stereo not given),inactive
7,O=C(CSc1nnc(COc2ccc(Cl)cc2)n1Cc1ccco1)N1CCNC1=O,inactive
8,COc1ccccc1CNC(=O)NCc1noc2ccc(C)cc12,inactive
9,CC(=O)c1cccc(NC(=O)C2CCN(C(=O)c3ccccc3Cl)CC2)c1,inactive
10,Cc1ccc(C(=O)Nc2ccc(C(=O)O)cc2)cc1S(=O)(=O)Nc1ccccc1,inactive
11,NS(=O)(=O)c1ccc(CCNC(=O)CCCCCn2c(=O)[nH]c3ccccc3c2=O)cc1,inactive
12,CCOc1cc(/C=N/NC(=O)c2cc(-c3ccccc3)nc3ccccc23)ccc1O,16.9 µM (active)
13,Cc1cc(CN(C)C(=O)c2cc(COc3ccc(C)c(C)c3)on2)n[nH]1,2.39 µM (active)
14,Cc1ccc(-c2nnc(SCC(=O)NCc3ccccc3)nc2-c2ccc(C)cc2)cc1,inactive
15,CC(C)N1CCC(NC(=O)Nc2ccccc2)CC1,inactive
16,Cc1cccc(NC(=O)c2sc3nc(N4CCOCC4)c4c(c3c2N)CCCC4)c1,inactive
17,CC(=O)Oc1ccc(C(=O)Nc2nccs2)cc1,10.7 µM (active)
18,N#Cc1ccc(-c2nc3cc(C#N)c(C#N)cc3nc2-c2ccccc2)cc1C#N,inactive
19,CCCNC(=O)CCC(=O)N1Cc2ccccc2Oc2ncccc21,inactive
20,Cc1ccccc1OCc1nnc(SCC(=O)N2c3ccccc3Sc3ccc(Cl)cc32)o1,inactive
21,NC(=O)COc1ccc(NC(=O)c2ccccc2-c2ccccc2)cc1,inactive
22,O=C(NCCc1ccccc1)C(=O)NCC(c1ccco1)S(=O)(=O)c1ccccc1 (stereo not given),inactive
23,Cc1nn(-c2ccccc2)c(CC(C)(C)C(=O)O)c1C(=O)O,inactive
24,O=c1oc(-c2ccco2)nc2sc3c(c12)CCCCC3,0.675 µM (active)
